According to the supplement of paper PMC4466140:

B1: unnamed (peptide)
chain: STKKPRPPVKSKPKH

Target: AgAbp1
Test: SPOT peptide array binding signal intensity (averaged, normalized) (arbitrary units (background-subtracted, floor 0; scale differs between SH3 domains)); higher = stronger binding of the SH3 domain to the peptide
Procedure, shortened: (§1)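 Peptides were synthetic 15-mers on cellulose membranes, with every cysteine replaced by serine. They were incubated overnight at 4°C with GST-SH3 domains from four yeast species at 10 μg/ml in TBS-based blocking buffer. Binding signal, the replicate-averaged normalized and background-subtracted spot intensity, is in arbitrary units that differ between domains.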

Binder	SPOT peptide array binding signal intensity
B1	553

Target: AgBbc1
Test: as above
Procedure, shortened: as §1

Binder	SPOT peptide array binding signal intensity
B1	104

Target: AgBem1-D1
Test: as above
Procedure, shortened: as §1

Binder	SPOT peptide array binding signal intensity
B1	1

Target: AgBzz1-D1
Test: as above
Procedure, shortened: as §1

Binder	SPOT peptide array binding signal intensity
B1	72

Target: AgBzz1-D2
Test: as above
Procedure, shortened: as §1

Binder	SPOT peptide array binding signal intensity
B1	38

Target: AgCyk3
Test: as above
Procedure, shortened: as §1

Binder	SPOT peptide array binding signal intensity
B1	≤ 0

Target: AgFus1
Test: as above
Procedure, shortened: as §1

Binder	SPOT peptide array binding signal intensity
B1	9

Target: AgHof1
Test: as above
Procedure, shortened: as §1

Binder	SPOT peptide array binding signal intensity
B1	1.25

Target: AgHse1
Test: as above
Procedure, shortened: as §1

Binder	SPOT peptide array binding signal intensity
B1	71.5

Target: AgLsb1
Test: as above
Procedure, shortened: as §1

Binder	SPOT peptide array binding signal intensity
B1	≤ 0

Target: AgLsb4
Test: as above
Procedure, shortened: as §1

Binder	SPOT peptide array binding signal intensity
B1	4

Target: AgMyo5
Test: as above
Procedure, shortened: as §1

Binder	SPOT peptide array binding signal intensity
B1	3.25

Target: AgNbp2
Test: as above
Procedure, shortened: as §1

Binder	SPOT peptide array binding signal intensity
B1	9

Target: AgRvs167
Test: as above
Procedure, shortened: as §1

Binder	SPOT peptide array binding signal intensity
B1	1.83

Target: AgSho1
Test: as above
Procedure, shortened: as §1

Binder	SPOT peptide array binding signal intensity
B1	23

Target: AgSla1-D1-D2
Test: as above
Procedure, shortened: as §1

Binder	SPOT peptide array binding signal intensity
B1	7

Target: AgSla1-D3
Test: as above
Procedure, shortened: as §1

Binder	SPOT peptide array binding signal intensity
B1	≤ 0

Target: CaAbp1-D1
Test: as above
Procedure, shortened: as §1

Binder	SPOT peptide array binding signal intensity
B1	1410

Target: CaAbp1-D2
Test: as above
Procedure, shortened: as §1

Binder	SPOT peptide array binding signal intensity
B1	1100

Target: CaBbc1
Test: as above
Procedure, shortened: as §1

Binder	SPOT peptide array binding signal intensity
B1	292

Target: CaBem1-D1
Test: as above
Procedure, shortened: as §1

Binder	SPOT peptide array binding signal intensity
B1	4

Target: CaBzz1-D1
Test: as above
Procedure, shortened: as §1

Binder	SPOT peptide array binding signal intensity
B1	104

Target: CaBzz1-D2
Test: as above
Procedure, shortened: as §1

Binder	SPOT peptide array binding signal intensity
B1	104

Target: CaCyk3
Test: as above
Procedure, shortened: as §1

Binder	SPOT peptide array binding signal intensity
B1	2

Target: CaFus1
Test: as above
Procedure, shortened: as §1

Binder	SPOT peptide array binding signal intensity
B1	29

Target: CaHof1
Test: as above
Procedure, shortened: as §1

Binder	SPOT peptide array binding signal intensity
B1	1.25

Target: CaHse1
Test: as above
Procedure, shortened: as §1

Binder	SPOT peptide array binding signal intensity
B1	≤ 0

Target: CaLsb1
Test: as above
Procedure, shortened: as §1

Binder	SPOT peptide array binding signal intensity
B1	0.5

Target: CaLsb4
Test: as above
Procedure, shortened: as §1

Binder	SPOT peptide array binding signal intensity
B1	≤ 0

Target: CaMyo5
Test: as above
Procedure, shortened: as §1

Binder	SPOT peptide array binding signal intensity
B1	2.5

Target: CaNbp2
Test: as above
Procedure, shortened: as §1

Binder	SPOT peptide array binding signal intensity
B1	21

Target: CaRvs167
Test: as above
Procedure, shortened: as §1

Binder	SPOT peptide array binding signal intensity
B1	0.333

Target: CaRvs167-3
Test: as above
Procedure, shortened: as §1

Binder	SPOT peptide array binding signal intensity
B1	6.25

Target: CaSho1
Test: as above
Procedure, shortened: as §1

Binder	SPOT peptide array binding signal intensity
B1	19.5

Target: CaSla1-D1-D2
Test: as above
Procedure, shortened: as §1

Binder	SPOT peptide array binding signal intensity
B1	318

Target: CaSla1-D3
Test: as above
Procedure, shortened: as §1

Binder	SPOT peptide array binding signal intensity
B1	≤ 0

Target: ScAbp1
Test: as above
Procedure, shortened: as §1

Binder	SPOT peptide array binding signal intensity
B1	2130

Target: ScBbc1
Test: as above
Procedure, shortened: as §1

Binder	SPOT peptide array binding signal intensity
B1	5.5

Target: ScBem1-D1
Test: as above
Procedure, shortened: as §1

Binder	SPOT peptide array binding signal intensity
B1	14

Target: ScBzz1-D1
Test: as above
Procedure, shortened: as §1

Binder	SPOT peptide array binding signal intensity
B1	4.5

Target: ScBzz1-D2
Test: as above
Procedure, shortened: as §1

Binder	SPOT peptide array binding signal intensity
B1	13

Target: ScCyk3
Test: as above
Procedure, shortened: as §1

Binder	SPOT peptide array binding signal intensity
B1	≤ 0

Target: ScFus1
Test: as above
Procedure, shortened: as §1

Binder	SPOT peptide array binding signal intensity
B1	≤ 0

Target: ScHof1
Test: as above
Procedure, shortened: as §1

Binder	SPOT peptide array binding signal intensity
B1	≤ 0

Target: ScHse1
Test: as above
Procedure, shortened: as §1

Binder	SPOT peptide array binding signal intensity
B1	110

Target: ScLsb1
Test: as above
Procedure, shortened: as §1

Binder	SPOT peptide array binding signal intensity
B1	0.5

Target: ScLsb2
Test: as above
Procedure, shortened: as §1

Binder	SPOT peptide array binding signal intensity
B1	3

Target: ScLsb3
Test: as above
Procedure, shortened: as §1

Binder	SPOT peptide array binding signal intensity
B1	153

Target: ScLsb4
Test: as above
Procedure, shortened: as §1

Binder	SPOT peptide array binding signal intensity
B1	1

Target: ScMyo3
Test: as above
Procedure, shortened: as §1

Binder	SPOT peptide array binding signal intensity
B1	5.5

Target: ScMyo5
Test: as above
Procedure, shortened: as §1

Binder	SPOT peptide array binding signal intensity
B1	≤ 0

Target: ScNbp2
Test: as above
Procedure, shortened: as §1

Binder	SPOT peptide array binding signal intensity
B1	22

Target: ScPex13
Test: as above
Procedure, shortened: as §1

Binder	SPOT peptide array binding signal intensity
B1	≤ 0

Target: ScRvs167
Test: as above
Procedure, shortened: as §1

Binder	SPOT peptide array binding signal intensity
B1	≤ 0

Target: ScSho1
Test: as above
Procedure, shortened: as §1

Binder	SPOT peptide array binding signal intensity
B1	269

Target: ScSla1-D1-D2
Test: as above
Procedure, shortened: as §1

Binder	SPOT peptide array binding signal intensity
B1	34.5

Target: ScSla1-D3
Test: as above
Procedure, shortened: as §1

Binder	SPOT peptide array binding signal intensity
B1	16.8

Target: SpAbp1-D1
Test: as above
Procedure, shortened: as §1

Binder	SPOT peptide array binding signal intensity
B1	193

Target: SpBbc1
Test: as above
Procedure, shortened: as §1

Binder	SPOT peptide array binding signal intensity
B1	8

Target: SpBzz1-D1
Test: as above
Procedure, shortened: as §1

Binder	SPOT peptide array binding signal intensity
B1	47
